From the antibiotic and cytotoxicity screens of Wong et al. (2023)
Among all 39,000 compounds or so, about 3,300 (8.5%) were called active. For the sample, actives were picked, then their nearest neighbours and some compounds at random.

Tested on: HepG2
Experiment: cytotoxicity call (relative viability < 0.9)
Settings: 10 µM

SMILES | cytotoxicity call
C[C@H]1CN([C@@H](C)CO)C(=O)c2cc(NC(=O)Nc3ccc(F)cc3)ccc2O[C@H]1CN(C)CC1CCCCC1 | inactive
CCOC(=O)CCCCCC(=O)Nc1ccc2c(c1)C(=O)N([C@H](C)CO)C[C@@H](C)[C@@H](CN(C)C(=O)CCC(F)(F)F)OCCCC[C@H](C)O2 | inactive
C[C@@H]1CN([C@@H](C)CO)C(=O)Cc2cc(NS(=O)(=O)c3ccccc3)ccc2O[C@@H]1CN(C)Cc1ccc(Oc2ccccc2)cc1 | active
C[C@H](CO)N1C[C@H](C)[C@@H](CN(C)C(=O)C2CCOCC2)Oc2ncc(C#CCc3ccccc3)cc2C1=O | inactive
N#C[C@@H]1C(=O)NC(=O)[C@@H](C#N)C12CCCC2 | inactive
COC(=O)c1c(C(=O)OC)c2n(c(=O)c1-c1ccccc1)[C@@H]1c3ccccc3O[C@@](COCc3ccc(OC)cc3)([C@@H]1CO[Si](C)(C)C(C)(C)C)N2C | inactive
C[C@@H]1CN([C@H](C)CO)C(=O)c2cc(NC(=O)Nc3ccc(F)cc3)ccc2O[C@@H]1CN(C)Cc1ccc(Oc2ccccc2)cc1 | active
COc1ccc(S(=O)(=O)N(C)C[C@H]2Oc3c(NC(=O)c4ccncc4)cccc3C(=O)N([C@H](C)CO)C[C@@H]2C)cc1 | inactive
C[C@H]1CCCCO[C@H](CN(C)Cc2ccc3c(c2)OCO3)[C@@H](C)CN([C@@H](C)CO)C(=O)c2cc(NC(=O)CCC(F)(F)F)ccc2O1 | inactive
CN1CCN(C(=O)C[C@H]2CC[C@@H]3[C@H](COC[C@@H](O)CN3C(=O)C3CC3)O2)CC1 | inactive
Cn1ccnc1C(=O)N[C@@H]1CN(C(N)=O)[C@H]2CCCO[C@@H]12 | inactive
Cc1ccc(S(=O)(=O)[N-]Cl)cc1.[Na+] | inactive
CO[C@@H](C(=O)N(C)C[C@@H]1OCc2ccccc2-c2c(n(C)c3ccccc23)C(=O)N([C@@H](C)CO)C[C@H]1C)c1ccccc1 | inactive
C[C@@H]1CCCCO[C@@H](CN(C)C(=O)c2ccccc2)[C@H](C)CN([C@H](C)CO)C(=O)c2cc(NC(=O)c3ccccc3)ccc2O1 | inactive
C[C@H]1CCCCO[C@@H](CN(C)S(=O)(=O)c2ccccc2)[C@@H](C)CN([C@@H](C)CO)C(=O)c2cc(NC(=O)C3CCCCC3)ccc2O1 | inactive
C[C@@H]1CCCCO[C@H](CN(C)C(=O)NC2CCCCC2)[C@H](C)CN([C@@H](C)CO)C(=O)c2cc(NS(=O)(=O)c3ccc(Cl)cc3)ccc2O1 | inactive
CC(C)NC(=O)Nc1ccc2c(c1)C(=O)N([C@@H](C)CO)C[C@H](C)[C@@H](CN(C)C(=O)C1CCCCC1)OCCCC[C@H](C)O2 | inactive
COCCOC(=O)N1C(=O)[C@@]2(c3cc(C#CCCO)ccc31)[C@H](C(=O)NC[C@H](O)c1ccccc1)[C@H]1C(=O)O[C@H](c3ccccc3)[C@H](c3ccccc3)N1[C@@H]2c1ccccc1OCCO | inactive
COC1=C2C[C@@H](C)C[C@H](OC)[C@H](O)[C@@H](C)/C=C(\C)[C@H](OC(N)=O)[C@@H](OC)/C=C\C=C(/C)C(=O)NC(=CC1=O)C2=O | active
COc1ccccc1S(=O)(=O)N(C)C[C@@H]1OCc2cn(nn2)CCCC(=O)N([C@H](C)CO)C[C@H]1C | inactive
COc1ccc(S(=O)(=O)Nc2ccc3c(c2)CC(=O)N([C@H](C)CO)C[C@@H](C)[C@H](CN(C)Cc2ccc(Cl)c(Cl)c2)O3)cc1 | active
C[C@@H]1CN([C@@H](C)CO)C(=O)c2cc(C3=CCCC3)cnc2O[C@H]1CN(C)S(=O)(=O)c1cn(C)cn1 | inactive
C[C@H](CO)N1C[C@H](C)[C@H](CN(C)S(=O)(=O)c2cn(C)cn2)Oc2ccc(NC(=O)Nc3ccccc3)cc2CC1=O | active
CCCNC(=O)N[C@H]1CC[C@H](CC(=O)N2CCN(C)CC2)O[C@H]1CO | inactive
C[C@@H]1CN([C@H](C)CO)C(=O)c2cc(NS(=O)(=O)c3ccccc3)ccc2O[C@H]1CN(C)Cc1ccc(Oc2ccccc2)cc1 | inactive
CC1C(=O)CCC2C1(C)CCC1C2(C)CCC2(C)C3CC(C)(C)CCC3(C)CCC12C (configuration not stated) | inactive

SMILES | cytotoxicity call
CCCCCC[C@@H](O)CC=CCCCCCCCC(=O)O | inactive
COc1ccc(NC(=O)Nc2ccc3c(c2)C(=O)N([C@H](C)CO)C[C@H](C)[C@H](CN(C)S(=O)(=O)c2ccc(Cl)cc2)OCCCC[C@@H](C)O3)cc1 | inactive
C[C@@H]1CCCCO[C@H](CN(C)C(=O)c2ccccc2)[C@@H](C)CN([C@H](C)CO)C(=O)c2cc(NC(=O)Cc3ccccc3)ccc2O1 | inactive
CC(C)N1CC=C[C@@]23O[C@@H]4C=CCOC(=O)[C@@H]4[C@H]2C(=O)N([C@@H](C)CO)[C@@H]3C1=O | inactive
Cc1[nH]c(=O)[nH]c(=O)c1S(=O)(=O)N1CCC(C(=O)N[C@H](C)c2ccccc2)CC1 | inactive
COc1ccc(S(=O)(=O)N(C)C[C@H]2OCCCC[C@H](C)Oc3ccc(NC(=O)Nc4c(C)noc4C)cc3C(=O)N([C@@H](C)CO)C[C@@H]2C)cc1 | active
C[C@H](CO)N1C[C@H](C)[C@@H](CN(C)Cc2ccccc2)OCc2ccccc2-c2c(n(C)c3ccccc23)C1=O | active
CC(C)c1ccc(/C=C/C(=O)O)cc1 | inactive
C/C=C1\NC(=O)[C@H]2CSSCC/C=C/[C@H](CC(=O)N[C@H](C(C)C)C(=O)N2)OC(=O)[C@H](C(C)C)NC1=O | active
Cc1ccc(S(=O)(=O)Nc2ccc3c(c2)C(=O)N([C@H](C)CO)C[C@@H](C)[C@H](CN(C)C(=O)Nc2ccc4c(c2)OCO4)OCCCC[C@@H](C)O3)cc1 | inactive
COc1ccc(C=CC(=O)c2ccc(O)cc2O)cc1 | inactive
C[C@@H]1CCCCO[C@@H](CN(C)C(=O)Nc2cccc3ccccc23)[C@H](C)CN([C@@H](C)CO)C(=O)c2cc(NS(=O)(=O)c3ccc(F)cc3)ccc2O1 | inactive
CCC(=O)N(C)C[C@@H]1Oc2ncc(C#C[C@H](C)O)cc2C(=O)N([C@@H](C)CO)C[C@H]1C | inactive
Cc1ccc(S(=O)(=O)N(C)C[C@@H]2Oc3ncc(C#CCN(C)C)cc3C(=O)N([C@H](C)CO)C[C@@H]2C)cc1 | inactive
C[C@H](CO)N1C[C@H](C)[C@H](CN(C)Cc2ccncc2)Oc2c(NS(=O)(=O)c3cccs3)cccc2C1=O | inactive
COc1ccc(NC(=O)Nc2ccc3c(c2)C(=O)N([C@@H](C)CO)C[C@@H](C)[C@@H](CN(C)S(=O)(=O)c2ccc(C)cc2)OCCCC[C@H](C)O3)cc1 | inactive
COc1ccc(S(=O)(=O)N[C@H]2CC[C@H](CC(=O)N3CCC(Cc4ccccc4)CC3)O[C@@H]2CO)cc1 | inactive
Cc1ccc(S(=O)(=O)Nc2ccc3c(c2)C(=O)N([C@@H](C)CO)C[C@H](C)[C@@H](CN(C)Cc2ccc(Cl)c(Cl)c2)OCCCC[C@@H](C)O3)cc1 | active
COc1cccc(C(=O)c2ccccc2)c1 | inactive
Cc1ccc(S[C@]2(C(=O)NCCCN(C)C)CC(=O)N(Cc3cc(C(F)(F)F)cc(C(F)(F)F)c3)[C@@H]2c2ccc(CO)cc2)cc1 | inactive
Cc1ccc(S(=O)(=O)N(C)C[C@H]2Oc3ccc(NC(=O)CCN4CCOCC4)cc3CC(=O)N([C@@H](C)CO)C[C@@H]2C)cc1 | inactive
COc1ccc(S(=O)(=O)N(C)C[C@@H]2Oc3ccc(NC(=O)Nc4cc(Cl)cc(Cl)c4)cc3CC(=O)N([C@@H](C)CO)C[C@@H]2C)cc1Cl | active
C[C@H]1CN([C@@H](C)CO)C(=O)CCCn2cc(nn2)CO[C@H]1CN(C)S(=O)(=O)c1ccccc1C#N | inactive
C[C@H]1CN([C@@H](C)CO)C(=O)c2cc(NC(=O)Nc3ccc(F)cc3)ccc2O[C@H]1CN(C)Cc1ccc(-c2ccccc2)cc1 | inactive
C[C@@H]1CN([C@H](C)CO)S(=O)(=O)c2ccc(C#Cc3cccnc3)cc2O[C@H]1CN(C)CC1CCCC1 | inactive
C[C@H]1CCCCO[C@@H](CN(C)C(=O)c2ccccc2)[C@@H](C)CN([C@@H](C)CO)C(=O)c2cc(NC(=O)Nc3ccc(C(F)(F)F)cc3)ccc2O1 | inactive
